Assay results: PubChem BioAssay (NCATS)
Several values for one entry are separate records, joined by “and”; a condition that tells them apart may be missing. Equal values may be shown once. Inconclusive results are not listed. Entries that show only a call come without a potency. Activity calls are given as the source filed them. Calls follow the shape of the full dose curve.

Columns and labels:
[1] = Cytotoxicity counterscreen for inhibitors of SARS-CoV-2 cell entry (AID 1645845); settings: cell viability (SARS-CoV-2 entry assay cells); series mostly up to 57.1 µM; also: nearly all actives have a fitted effect of over 50% in size
In short: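 48 h compound treatment (after 1 h preincubation), HEK293-ACE2 cells, 37 C/5% CO2; ATP luminescence endpoint; normalized to cell wells and media blanks.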

[2] = Primary qHTS to identify inhibitors of SARS-CoV-2 cell entry (AID 1645846); settings: SARS-CoV-2 pseudovirus cell entry assay, luminescence; activity change, negative = inhibition: at 57.1 µM (top of the series) unless noted; series mostly up to 57.1 µM; also: nearly all actives have a fitted effect of over 45% in size
In short: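 Data are normalized to wells receiving SARS-CoV-2-S pseudoparticles and those given bald particles. Entry signal was luciferase luminescence in stable hACE2 Expi293F cells, 48 hr post-infection, after 1 hr compound pretreatment.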
Potency is read from the fitted curve at half-maximal effect.

Row | SMILES | Potency [1] | activity change, negative = inhibition [2] | Potency [2]
1 | COC(=O)[C@H]1[C@H]2C[C@@H]3c4[nH]c5cc(OC)ccc5c4CCN3C[C@H]2C[C@@H](OC(=O)c2cc(OC)c(OC)c(OC)c2)[C@@H]1OC | inactive | -18.9% | 
2 | CC[C@@]1(c2ccccc2)NC(=O)N(C)C1=O | inactive | -24.8% | 
3 | CC(C)NC[C@@H](O)COc1ccc(CC(N)=O)cc1 | inactive | -29.4% | 
4 | Cc1cn[nH]c1 | inactive | 4.3% | 
5 | Cc1ccnc2c1NC(=O)c1cccnc1N2C1CC1 | inactive | -19.4% | 
6 | Cc1cn([C@H]2C=C[C@@H](CO)O2)c(=O)[nH]c1=O | inactive | -21.1% | 
7 | CO/N=C(\C(=O)N[C@@H]1C(=O)N2C(C(=O)O)=C(CSc3nc(=O)c(O)nn3C)CS[C@H]12)c1csc(N)n1 | inactive |  | inactive
8 | CNCC[C@@H](Oc1ccccc1C)c1ccccc1 | inactive | -15.9% | 
9 | CCCCc1nc(Cl)c(CO)n1Cc1ccc(-c2ccccc2-c2nn[nH]n2)cc1 | inactive |  | inactive
10 | CO/N=C1\CN(c2nc3c(cc2F)c(=O)c(C(=O)O)cn3C2CC2)CC1CN (stereo not drawn) | inactive | -12.6% | 
11 | Nc1[nH]c(=O)ncc1F | inactive | -21.9% and -13.2% | 
12 | Clc1ccc(C(c2ccccc2Cl)C(Cl)Cl)cc1 (stereo not drawn) | inactive | -40.6% | 
13 | Cc1nc2n(c(=O)c1CCN1CCC(c3noc4cc(F)ccc34)CC1)CCCC2 | inactive |  | inactive
14 | Cc1ccc2c(n1)Oc1ccc(C(C)C(=O)OCC(=O)N(C)C)cc1C2 (stereo not drawn) | inactive |  | inactive
15 | C[C@H]1O[C@H](O[C@H]2[C@H](O)[C@@H](O)[C@@H](O[C@H]3[C@H](O)[C@@H](O)[C@H](O)O[C@@H]3CO)O[C@@H]2CO)[C@H](O)[C@@H](O)[C@@H]1N[C@H]1C=C(CO)[C@@H](O)[C@H](O)[C@H]1O | inactive |  | inactive
16 | Cc1nccn1CC1CCc2c(c3ccccc3n2C)C1=O (stereo not drawn) | inactive | -12.3% | 
17 | CC(=O)OCC(CCn1cnc2cnc(N)nc21)COC(C)=O | inactive | -14.3% and -5.75% | 
18 | CCOC(=O)[C@H](CCc1ccccc1)N[C@@H](C)C(=O)N1Cc2ccccc2C[C@H]1C(=O)O | inactive | 3.61% | 
19 | NCCCC(O)(P(=O)(O)O)P(=O)(O)O | inactive | -4.6% and -17.5% | 
20 | CCOc1ccc2ccccc2c1C(=O)N[C@@H]1C(=O)N2[C@@H]1SC(C)(C)[C@@H]2C(=O)O | inactive |  | inactive

Row | SMILES | Potency [1] | activity change, negative = inhibition [2] | Potency [2]
21 | CN(C)CCOC(C)(c1ccccc1)c1ccccn1 (stereo not drawn) | inactive | 2.27% | 
22 | O=C(c1ccccc1)c1ccc2n1CCC2C(=O)O (stereo not drawn) | inactive |  | inactive
23 | CC1(CN2CCC(n3c(=O)[nH]c4ccccc43)CC2)OCc2ccccc2-n2cccc21 (stereo not drawn) | inactive | -26.7% | 
24 | CC(C)NCC(O)COc1ccc(CCOCC2CC2)cc1 (stereo not drawn) | inactive | -14.6% and -1.57% | 
25 | Cc1ncc([N+](=O)[O-])n1CCO | inactive | -22% | 
26 | CCC(C)(C)C(=O)O[C@H]1C[C@@H](C)C=C2C=C[C@H](C)[C@H](CC[C@@H]3C[C@@H](O)CC(=O)O3)[C@H]21 | inactive |  | inactive
27 | COc1ccccc1Oc1c(NS(=O)(=O)c2ccc(C(C)(C)C)cc2)nc(-c2ncccn2)nc1OCCO | inactive | -16.5% | 
28 | O=C1CCC(N2C(=O)c3ccccc3C2=O)C(=O)N1 (stereo not drawn) | inactive | -0.562% and -0.309% | 
29 | C[C@@H](c1ncncc1F)C(O)(Cn1cncn1)c1ccc(F)cc1F (stereo partly drawn) | inactive | -1.38% | 
30 | CCN1CCN(C(=O)N[C@@H](C(=O)N[C@@H]2C(=O)N3C(C(=O)O)=C(CSc4nnnn4C)CS[C@H]23)c2ccc(O)cc2)C(=O)C1=O | inactive |  | inactive
31 | COc1cc(NCc2ccc3nc(N)nc(N)c3c2C)cc(OC)c1OC | 11.2 µM (active) and 1.12 µM (active) |  | 2.82 µM (active)
32 | COc1cc(NC(C)CCCN)c2ncccc2c1 (stereo not drawn) | inactive | 2.06% | 
33 | N=C(N)c1ccc(OCCCCCOc2ccc(C(=N)N)cc2)cc1 | inactive |  | 15.8 µM (active)
34 | CC(C)(C)NC(=O)[C@@H]1CN(Cc2cccnc2)CCN1C[C@@H](O)C[C@@H](Cc1ccccc1)C(=O)N[C@H]1c2ccccc2C[C@H]1O | inactive | 4.24% | 
35 | NC(=Nc1ccccc1)Nc1ccccc1 | inactive | 1.43% | 
36 | CNCCc1ccccn1 | inactive |  | inactive
37 | CC(C)(O)c1ccccc1CC[C@@H](SCC1(CC(=O)O)CC1)c1cccc(/C=C/c2ccc3ccc(Cl)cc3n2)c1 | inactive |  | inactive
38 | O=C1NC(=O)C(c2ccccc2)(c2ccccc2)N1 | inactive |  | inactive
39 | CCOc1ccccc1OCCN[C@H](C)Cc1ccc(OC)c(S(N)(=O)=O)c1 | inactive | -21.5% | 
